Experimental data published in the supplement of paper PMC4466140.

target: AgAbp1; test: SPOT peptide array binding signal intensity (averaged, normalized) (arbitrary units (background-subtracted, floor 0; scale differs between SH3 domains)); higher = stronger binding of the SH3 domain to the peptide
Protocol: (§1)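 GST-tagged SH3 domains from S. cerevisiae (Sc), A. gossypii (Ag), C. albicans (Ca) and S. pombe (Sp) were incubated at 10 ug/ml overnight at 4 C on cellulose SPOT membranes carrying 292 synthetic 15-mer peptides mined from the S. cerevisiae proteome (cysteines replaced by serines). Binding was detected with anti-GST antibody, HRP secondary and chemiluminescence, quantified with Genespotter, and reported as normalized spot intensities averaged over biological replicates.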

| Binder | SPOT peptide array binding signal intensity |
| --- | --- |
| VQKRKLPLPGSIASA | 40 |

target: AgBbc1; test: as above
Protocol: as §1

| Binder | SPOT peptide array binding signal intensity |
| --- | --- |
| VQKRKLPLPGSIASA | 39.2 |

target: AgBem1-D1; test: as above
Protocol: as §1

| Binder | SPOT peptide array binding signal intensity |
| --- | --- |
| VQKRKLPLPGSIASA | 7.25 |

target: AgBzz1-D1; test: as above
Protocol: as §1

| Binder | SPOT peptide array binding signal intensity |
| --- | --- |
| VQKRKLPLPGSIASA | 47.8 |

target: AgBzz1-D2; test: as above
Protocol: as §1

| Binder | SPOT peptide array binding signal intensity |
| --- | --- |
| VQKRKLPLPGSIASA | 90.2 |

target: AgCyk3; test: as above
Protocol: as §1

| Binder | SPOT peptide array binding signal intensity |
| --- | --- |
| VQKRKLPLPGSIASA | 0.5 |

target: AgFus1; test: as above
Protocol: as §1

| Binder | SPOT peptide array binding signal intensity |
| --- | --- |
| VQKRKLPLPGSIASA | ≤ 0 |

target: AgHof1; test: as above
Protocol: as §1

| Binder | SPOT peptide array binding signal intensity |
| --- | --- |
| VQKRKLPLPGSIASA | 24.6 |

target: AgHse1; test: as above
Protocol: as §1

| Binder | SPOT peptide array binding signal intensity |
| --- | --- |
| VQKRKLPLPGSIASA | 58.5 |

target: AgLsb1; test: as above
Protocol: as §1

| Binder | SPOT peptide array binding signal intensity |
| --- | --- |
| VQKRKLPLPGSIASA | ≤ 0 |

target: AgLsb4; test: as above
Protocol: as §1

| Binder | SPOT peptide array binding signal intensity |
| --- | --- |
| VQKRKLPLPGSIASA | ≤ 0 |

target: AgMyo5; test: as above
Protocol: as §1

| Binder | SPOT peptide array binding signal intensity |
| --- | --- |
| VQKRKLPLPGSIASA | 6.25 |

target: AgNbp2; test: as above
Protocol: as §1

| Binder | SPOT peptide array binding signal intensity |
| --- | --- |
| VQKRKLPLPGSIASA | ≤ 0 |

target: AgRvs167; test: as above
Protocol: as §1

| Binder | SPOT peptide array binding signal intensity |
| --- | --- |
| VQKRKLPLPGSIASA | 0.75 |

target: AgSho1; test: as above
Protocol: as §1

| Binder | SPOT peptide array binding signal intensity |
| --- | --- |
| VQKRKLPLPGSIASA | 1.5 |

target: AgSla1-D1-D2; test: as above
Protocol: as §1

| Binder | SPOT peptide array binding signal intensity |
| --- | --- |
| VQKRKLPLPGSIASA | 6.5 |

target: AgSla1-D3; test: as above
Protocol: as §1

| Binder | SPOT peptide array binding signal intensity |
| --- | --- |
| VQKRKLPLPGSIASA | ≤ 0 |

target: CaAbp1-D1; test: as above
Protocol: as §1

| Binder | SPOT peptide array binding signal intensity |
| --- | --- |
| VQKRKLPLPGSIASA | 419 |

target: CaAbp1-D2; test: as above
Protocol: as §1

| Binder | SPOT peptide array binding signal intensity |
| --- | --- |
| VQKRKLPLPGSIASA | 782 |

target: CaBbc1; test: as above
Protocol: as §1

| Binder | SPOT peptide array binding signal intensity |
| --- | --- |
| VQKRKLPLPGSIASA | 442 |

target: CaBem1-D1; test: as above
Protocol: as §1

| Binder | SPOT peptide array binding signal intensity |
| --- | --- |
| VQKRKLPLPGSIASA | 13 |

target: CaBzz1-D1; test: as above
Protocol: as §1

| Binder | SPOT peptide array binding signal intensity |
| --- | --- |
| VQKRKLPLPGSIASA | 94 |

target: CaBzz1-D2; test: as above
Protocol: as §1

| Binder | SPOT peptide array binding signal intensity |
| --- | --- |
| VQKRKLPLPGSIASA | 44.6 |

target: CaCyk3; test: as above
Protocol: as §1

| Binder | SPOT peptide array binding signal intensity |
| --- | --- |
| VQKRKLPLPGSIASA | ≤ 0 |

target: CaFus1; test: as above
Protocol: as §1

| Binder | SPOT peptide array binding signal intensity |
| --- | --- |
| VQKRKLPLPGSIASA | ≤ 0 |

target: CaHof1; test: as above
Protocol: as §1

| Binder | SPOT peptide array binding signal intensity |
| --- | --- |
| VQKRKLPLPGSIASA | ≤ 0 |

target: CaHse1; test: as above
Protocol: as §1

| Binder | SPOT peptide array binding signal intensity |
| --- | --- |
| VQKRKLPLPGSIASA | ≤ 0 |

target: CaLsb1; test: as above
Protocol: as §1

| Binder | SPOT peptide array binding signal intensity |
| --- | --- |
| VQKRKLPLPGSIASA | ≤ 0 |

target: CaLsb4; test: as above
Protocol: as §1

| Binder | SPOT peptide array binding signal intensity |
| --- | --- |
| VQKRKLPLPGSIASA | ≤ 0 |

target: CaMyo5; test: as above
Protocol: as §1

| Binder | SPOT peptide array binding signal intensity |
| --- | --- |
| VQKRKLPLPGSIASA | 0.5 |

target: CaNbp2; test: as above
Protocol: as §1

| Binder | SPOT peptide array binding signal intensity |
| --- | --- |
| VQKRKLPLPGSIASA | 70 |

target: CaRvs167; test: as above
Protocol: as §1

| Binder | SPOT peptide array binding signal intensity |
| --- | --- |
| VQKRKLPLPGSIASA | 2.17 |

target: CaRvs167-3; test: as above
Protocol: as §1

| Binder | SPOT peptide array binding signal intensity |
| --- | --- |
| VQKRKLPLPGSIASA | 4.62 |

target: CaSho1; test: as above
Protocol: as §1

| Binder | SPOT peptide array binding signal intensity |
| --- | --- |
| VQKRKLPLPGSIASA | ≤ 0 |

target: CaSla1-D1-D2; test: as above
Protocol: as §1

| Binder | SPOT peptide array binding signal intensity |
| --- | --- |
| VQKRKLPLPGSIASA | 118 |

target: CaSla1-D3; test: as above
Protocol: as §1

| Binder | SPOT peptide array binding signal intensity |
| --- | --- |
| VQKRKLPLPGSIASA | ≤ 0 |

target: ScAbp1; test: as above
Protocol: as §1

| Binder | SPOT peptide array binding signal intensity |
| --- | --- |
| VQKRKLPLPGSIASA | 100 |

target: ScBbc1; test: as above
Protocol: as §1

| Binder | SPOT peptide array binding signal intensity |
| --- | --- |
| VQKRKLPLPGSIASA | 30.1 |

target: ScBem1-D1; test: as above
Protocol: as §1

| Binder | SPOT peptide array binding signal intensity |
| --- | --- |
| VQKRKLPLPGSIASA | 16.5 |

target: ScBzz1-D1; test: as above
Protocol: as §1

| Binder | SPOT peptide array binding signal intensity |
| --- | --- |
| VQKRKLPLPGSIASA | 21.2 |

target: ScBzz1-D2; test: as above
Protocol: as §1

| Binder | SPOT peptide array binding signal intensity |
| --- | --- |
| VQKRKLPLPGSIASA | 10 |

target: ScCyk3; test: as above
Protocol: as §1

| Binder | SPOT peptide array binding signal intensity |
| --- | --- |
| VQKRKLPLPGSIASA | ≤ 0 |

target: ScFus1; test: as above
Protocol: as §1

| Binder | SPOT peptide array binding signal intensity |
| --- | --- |
| VQKRKLPLPGSIASA | ≤ 0 |

target: ScHof1; test: as above
Protocol: as §1

| Binder | SPOT peptide array binding signal intensity |
| --- | --- |
| VQKRKLPLPGSIASA | 0.5 |

target: ScHse1; test: as above
Protocol: as §1

| Binder | SPOT peptide array binding signal intensity |
| --- | --- |
| VQKRKLPLPGSIASA | 63 |

target: ScLsb1; test: as above
Protocol: as §1

| Binder | SPOT peptide array binding signal intensity |
| --- | --- |
| VQKRKLPLPGSIASA | ≤ 0 |

target: ScLsb2; test: as above
Protocol: as §1

| Binder | SPOT peptide array binding signal intensity |
| --- | --- |
| VQKRKLPLPGSIASA | ≤ 0 |

target: ScLsb3; test: as above
Protocol: as §1

| Binder | SPOT peptide array binding signal intensity |
| --- | --- |
| VQKRKLPLPGSIASA | 525 |

target: ScLsb4; test: as above
Protocol: as §1

| Binder | SPOT peptide array binding signal intensity |
| --- | --- |
| VQKRKLPLPGSIASA | 11.5 |

target: ScMyo3; test: as above
Protocol: as §1

| Binder | SPOT peptide array binding signal intensity |
| --- | --- |
| VQKRKLPLPGSIASA | ≤ 0 |

target: ScMyo5; test: as above
Protocol: as §1

| Binder | SPOT peptide array binding signal intensity |
| --- | --- |
| VQKRKLPLPGSIASA | 1.5 |

target: ScNbp2; test: as above
Protocol: as §1

| Binder | SPOT peptide array binding signal intensity |
| --- | --- |
| VQKRKLPLPGSIASA | ≤ 0 |

target: ScPex13; test: as above
Protocol: as §1

| Binder | SPOT peptide array binding signal intensity |
| --- | --- |
| VQKRKLPLPGSIASA | 1 |

target: ScRvs167; test: as above
Protocol: as §1

| Binder | SPOT peptide array binding signal intensity |
| --- | --- |
| VQKRKLPLPGSIASA | 340 |

target: ScSho1; test: as above
Protocol: as §1

| Binder | SPOT peptide array binding signal intensity |
| --- | --- |
| VQKRKLPLPGSIASA | 50 |

target: ScSla1-D1-D2; test: as above
Protocol: as §1

| Binder | SPOT peptide array binding signal intensity |
| --- | --- |
| VQKRKLPLPGSIASA | 180 |

target: ScSla1-D3; test: as above
Protocol: as §1

| Binder | SPOT peptide array binding signal intensity |
| --- | --- |
| VQKRKLPLPGSIASA | 32.5 |

target: SpAbp1-D1; test: as above
Protocol: as §1

| Binder | SPOT peptide array binding signal intensity |
| --- | --- |
| VQKRKLPLPGSIASA | 174 |

target: SpBbc1; test: as above
Protocol: as §1

| Binder | SPOT peptide array binding signal intensity |
| --- | --- |
| VQKRKLPLPGSIASA | 0.5 |

target: SpBzz1-D1; test: as above
Protocol: as §1

| Binder | SPOT peptide array binding signal intensity |
| --- | --- |
| VQKRKLPLPGSIASA | 232 |

target: SpBzz1-D2; test: as above
Protocol: as §1

| Binder | SPOT peptide array binding signal intensity |
| --- | --- |
| VQKRKLPLPGSIASA | ≤ 0 |

target: SpCyk3; test: as above
Protocol: as §1

| Binder | SPOT peptide array binding signal intensity |
| --- | --- |
| VQKRKLPLPGSIASA | 15 |

target: SpHof1; test: as above
Protocol: as §1

| Binder | SPOT peptide array binding signal intensity |
| --- | --- |
| VQKRKLPLPGSIASA | 197 |

target: SpHof1-2; test: as above
Protocol: as §1

| Binder | SPOT peptide array binding signal intensity |
| --- | --- |
| VQKRKLPLPGSIASA | 253 |

target: SpHof1-3; test: as above
Protocol: as §1

| Binder | SPOT peptide array binding signal intensity |
| --- | --- |
| VQKRKLPLPGSIASA | 397 |

target: SpHse1; test: as above
Protocol: as §1

| Binder | SPOT peptide array binding signal intensity |
| --- | --- |
| VQKRKLPLPGSIASA | 34.1 |

target: SpLsb1; test: as above
Protocol: as §1

| Binder | SPOT peptide array binding signal intensity |
| --- | --- |
| VQKRKLPLPGSIASA | 50.6 |

target: SpLsb4; test: as above
Protocol: as §1

| Binder | SPOT peptide array binding signal intensity |
| --- | --- |
| VQKRKLPLPGSIASA | 275 |

target: SpMyo1; test: as above
Protocol: as §1

| Binder | SPOT peptide array binding signal intensity |
| --- | --- |
| VQKRKLPLPGSIASA | ≤ 0 |

target: SpNbp2; test: as above
Protocol: as §1

| Binder | SPOT peptide array binding signal intensity |
| --- | --- |
| VQKRKLPLPGSIASA | 7 |

target: SpPex13; test: as above
Protocol: as §1

| Binder | SPOT peptide array binding signal intensity |
| --- | --- |
| VQKRKLPLPGSIASA | ≤ 0 |

target: SpRvs167; test: as above
Protocol: as §1

| Binder | SPOT peptide array binding signal intensity |
| --- | --- |
| VQKRKLPLPGSIASA | 55.4 |

target: SpSla1-D1-D2; test: as above
Protocol: as §1

| Binder | SPOT peptide array binding signal intensity |
| --- | --- |
| VQKRKLPLPGSIASA | 16.2 |

target: SpSla1-D3; test: as above
Protocol: as §1

| Binder | SPOT peptide array binding signal intensity |
| --- | --- |
| VQKRKLPLPGSIASA | ≤ 0 |
